# Activity calls are given as the source filed them. Rule for the calls: active = hit-call score of the fitted dose curve at least 0.9, where 1 is the maximum; inactive = score below 0.9.
# Test: ATG_DR4_LXR_CIS: Attagene CIS-FACTORIAL HepG2 Assay for human Liver X Receptor (LXR), DR4 submotif (AID 2282929)
# Conditions: HepG2 Attagene DR4 cis-reporter, mRNA transcription; actives raise or lower the signal
# Method: ATG_CIS is a cell-based, multiplexed-readout assay that uses HepG2, a human liver cell line, with measurements taken at 24 hours after chemical dosing in a 24-well plate.ATG_DR4_LXR_CIS is one of 52 assay component(s) measured or calculated from the ATG_CIS assay. It is designed to make measurements of mRNA induction, a form of inducible reporter, as detected with fluorescence intensity signals by Reverse transcription polymerase chain reaction (RT-PCR) and Capillary electrophoresis technology.Data from the assay component ATG_DR4_LXR_CIS was analyzed into 1 assay endpoint. This assay endpoint, ATG_DR4_LXR_CIS, was analyzed with bidirectional fitting relative to DMSO as the negative control and baseline of activity. Using a type of inducible reporter, measures of mRNA for gain or loss-of-signal activity can be used to understand the reporter gene at the transcription factor-level as they relate to the gene NR1H2 and NR1H3. Furthermore, this assay endpoint can be referred to as a primary readout, because this assay has produced multiple assay endpoints where this one serves a reporter gene function. To generalize the intended target to other relatable targets, this assay endpoint is annotated to the nuclear receptor intended target family, where the subfamily is non-steroidal.
# Human liver HepG2 cells are transiently transfected with multiple reporter transcription units (MRTUs) in 6-well plates using FuGene 6 reagent (Roche; 3 ml FuGene/1 mg DNA). The MRTU constructs are regulated by a cis-regulating element (promoter). […] A major difference between the CIS and TRANS system is that in CIS activities of endogenous TFs are measured, whereas the TRANS assay evaluates changes in activities of exogenous, chimeric NR-Gal4 proteins. […] At the end of 24 hour incubation, total RNA was isolated using TriZol reagent (Invitrogen). The isolated RNA is then reverse-transcribed using oligo(dT) primer and Mo-MLV reverse transcriptase (Invitrogen) with DNAse I (Ambion) treatment for 30 min. The one-tenth of the produced cDNA was amplified by PCR using Taq DNA polymerase (Invitrogen) and two reporter sequence-specific primers. The PCR products were fluorescently labeled by primer extension with 6-arboxyfluorescein (6-FAM) 5'-labeled reporter sequence-specific primer (2 min at 95 C, 20 s at 68 C and 10 min at 72 C) and these products were digested with 5U of HpaI (New England Biolabs) for 2h at 37 C. The fragments were purified using Qiaquick PCR columns (Qiagen), analyzed on an ABI 3130xL genetic analyzer (Applied Biosystems) with peak positions identified by using a set of X-rhodamine (ROX)-labeled MapMarker1000 molecular weight standards (BioVentures). The raw capillary electrophoresis data was processed using Attagraph software (Attagene).
Compound,outcome,AC50
C[Si](C)(C)O[Si](C)(C)O[Si](C)(C)C,inactive,–
CCCC(=O)OC,inactive,–
CCCCCCCCCCCCCC,inactive,–
CCC(C)C1N=C(C)C(C)S1 (stereo not given),inactive,–
O=C(CC(C(=O)OC1CCCCC1)S(=O)(=O)O)OC1CCCCC1 (stereo not given),inactive,–
CCc1cc(C(N)=S)ccn1,inactive,–
CN(C)CCC(c1ccc(Cl)cc1)c1ccccn1 (stereo not given),inactive,–
CNC(=C[N+](=O)[O-])NCCSCc1csc(CN(C)C)n1,inactive,–
CC(C)n1c(/C=C/[C@@H](O)C[C@@H](O)CC(=O)O)c(-c2ccc(F)cc2)c2ccccc21,inactive,–
CC1=C(CC(=O)O)c2cc(F)ccc2/C1=C\c1ccc(S(C)=O)cc1 (stereo not given),inactive,–
CC(C)(C)NC(=O)[C@@H]1CN(Cc2cccnc2)CCN1C[C@@H](O)C[C@@H](Cc1ccccc1)C(=O)N[C@H]1c2ccccc2C[C@H]1O,inactive,–
OCCOCCOCCOCCOCCO,inactive,–
Clc1ccc(Sc2cc(Cl)c(Cl)cc2Cl)cc1,inactive,–
O=C(O)c1ccccc1C(=O)O,inactive,–
Cc1ccnc(N)c1,inactive,–
CC/C=C\CC/C=C/C(OCC)OCC,inactive,–
O=C(OCc1ccccc1)c1ccccc1,inactive,–
CC1=CCCC(C)(C)C12CCC(C)O2 (stereo not given),inactive,–
COC(=O)/C=C\C(=O)OC,inactive,–
CCCCCCCCCCCCCCCCCC[N+](C)(C)C,–,6.61 µM (active)

Compound,outcome,AC50
CCCCCC1CCCC(=O)O1 (stereo not given),inactive,–
NC(N)=Nc1nc(CSCCC(N)=NS(N)(=O)=O)cs1,inactive,–
Sc1nc2ccccc2s1,inactive,–
COC(OC)C(C)c1ccccc1 (stereo not given),inactive,–
CC/C=C\CCO,inactive,–
CC(=O)Nc1c(I)c(NC(C)=O)c(I)c(C(=O)O)c1I,inactive,–
C=CCOCC(CC)(CO)COCC=C,inactive,–
Oc1cccc2ccccc12,inactive,–
c1ccc2c(c1)Oc1ccccc1S2,–,171 µM (active)
CCO[Si](CCCN)(OCC)OCC,inactive,–
CCCCn1cc[n+](C)c1,inactive,–
CCOc1ccc2c(c1)C(C)CC(C)(C)N2 (stereo not given),inactive,–
CC(C)CC(=O)CC(C)CC(C)C (stereo not given),inactive,–
CCCCNC(N)=O,inactive,–
CCC(=O)OCc1ccc(OC)cc1,inactive,–
O=C(Oc1ccccc1)c1ccccc1,inactive,–
c1ccc(CNc2ncnc3nc[nH]c23)cc1,inactive,–
Oc1ccc(Cl)cc1C1CCCC1,–,43.2 µM (active)
CC(O)(P(=O)(O)O)P(=O)(O)O,inactive,–
CC(C)(Oc1ccc(Cl)cc1)C(=O)O,inactive,–
